Most compounds without a hit are left out; they make up all but 8% or so of the library.
MCF10A rerep: inducers of DNA re-replication in MCF 10A breast cells | MCF 10A DNA re-replication, Hoechst nuclear intensity, 48 h | Potency, µM (titrated, usually from 46.1 µM), without a hit: at the top dose activity, positive = re-replication, most hits filed as activators | 350,000 tested, 2.9% active | AID 624296; note: % of control where 0% means no effect; nearly all actives have a fitted effect of over 50% in size
KB-3-1 cytotox: kills parental KB-3-1 adenocarcinoma cells. KB-3-1 viability, CellTiter-Glo ATP luminescence, 72 h. Potency, µM (series often up to 46.1 µM), usual class: cytotoxic. 400,000 tested, 1.4% active. AID 1347075; note: % is set by controls: 0 for no effect and ±100 for the full control effect; nearly all actives have a fitted effect of over 60% in size
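Screening of KB-3-1 cells (DMEM, 10% FBS, phenol-red free) ran from lowest to highest compound concentration; after 72 h at 37 °C viability was read luminescently and curves fitted.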
KB-V1 cytotox: KB-V1 MDR subline cytotoxicity. KB-V1 MDR cells viability, CellTiter-Glo, 72 h. Potency, µM (doses to about 46.1 µM), most hits filed as cytotoxic. 400,000 tested, 3.4% active. AID 1347076; note: % is set by controls: 0 for no effect and ±100 for the full control effect; nearly all actives have a fitted effect of over 60% in size
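KB-V1 cells (P-gp-expressing MDR subline of KB-3-1) in phenol-red-free DMEM with 10% FBS were exposed to library compounds over a concentration series for 72 h at 37 degrees C. Viability read by CellTiter-Glo luminescence; concentration-effect curves fitted after normalization.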
HT1080-NT tox: kills 2HG-producing HT-1080-NT fibrosarcoma cells; HT-1080-NT fibrosarcoma viability, CellTiter-Glo ATP luminescence, 48 h; Potency, µM (top dose mostly 46.1 µM), for inactives: at the highest dose activity, negative = less viability, actives largely listed as cytotoxic; 360,000 tested, 1.6% active; AID 686970;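 note: NT is the 2HG producing partner of a matched IDH1 knockdown line; 0% = DMSO-treated cells and -100% = media-only wells without cells; nearly all actives have a fitted effect of over 55% in size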
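Fibrosarcoma NT cells, 750 per well in 5% FBS RPMI, were exposed to compound for 48 hours. Viability: CellTiter-Glo luminescence.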
HT1080 IDH1KD tx: toxicity to HT-1080 IDH1 knockdown cells (counter line) | HT-1080 IDH1 knockdown viability, ATP luminescence, 48 h | Potency, µM (top dose mostly 46.1 µM), for inactives: at the top dose activity, negative = toxicity, actives largely listed as cytotoxic | 360,000 tested, 2% active | AID 686971;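 note: 0% = DMSO wells and -100% = cell-free medium wells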
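In this qHTS, HT-1080 cells depleted of IDH1 are exposed for 48 h at 37 °C to compound titrations. Toxicity is scored from CellTiter-Glo luminescence, with DMSO as full viability and medium alone as none.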
SW480 rerep: DNA re-replication induction in SW480 cells; SW480 DNA re-replication, Hoechst DNA content imaging, 48 h; Potency, µM (doses to about 46.1 µM), inactives show top-dose re-replication activation, actives largely listed as activators; 340,000 tested, 1.8% active; AID 624297; note: % of control where 0% means no effect; nearly all actives have a fitted effect of over 55% in size
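Cells (250 per well) received 23 nL compound or DMSO by pin tool and were kept 48 hr at 37 C, 5% CO2. Nuclei were then stained with Hoechst for 40 min and scanned for DNA content.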
* = called active by the depositor; i = inactive; ? = inconclusive; / = not tested or not shown; [ ] = dose if it differs, or a comment. Calls come from the whole dose curve; as a rule, active = well fitted curve in the direction sought with a large enough effect; inconclusive = small, poorly fitted or top-dose-only effect, or another doubt; inactive = no such curve, though single readings can be large; an effect the other way counts as inactive or inconclusive. Potency is the fitted concentration of half-maximal effect.

SMILES | MCF10A rerep | KB-3-1 cytotox | KB-V1 cytotox | HT1080-NT tox | HT1080 IDH1KD tx | SW480 rerep
CC(C)C(=O)Nc1c(-c2cccc(Cl)c2)c(=O)c2ccccc2n1C | 5% | i | i | 0% | -1% | 1%
Cc1ccc(-n2cc(-c3ccccc3)c3c(N4CCN(C)CC4)ncnc32)cc1 | 21µM* | i | i | -16% | 1% | -4%
COc1ccc(/C=N/n2c(-c3ccco3)nc3ccccc3c2=O)cc1 | 0% | i | i | 6% | 6% | -1%
COc1ccc(NC(=O)C2Cc3c(-c4ccc(NC(C)=O)cc4)ccnc3O2)cn1 (stereo unspecified) | / | 10µM* | ? | ? | ? | /
CCN1C(=O)C(CC(=O)Nc2ccc(OC)cc2)N(Cc2cccs2)C1=S (stereo unspecified) | -15% | i | i | -8% | -10% | 16%
CCCCNC(=O)c1ccc(-c2nc(CS(=O)(=O)c3ccc(C)cc3)c(C)o2)cc1 | / | i | i | / | / | /
Cc1ccccc1-c1nc2ccc(Cl)cc2c(=O)n1O | -1% | i | i | -13% | -10% | -8%
O=C(NC1CCCCC1)N1CCN(CCc2ccccc2)CC1 | ? | i | 18µM* | 5% | 4% | 0%
O=C(NCCCN=C1NS(=O)(=O)c2ccccc21)c1ccc(S(=O)(=O)N2CCCCC2)cc1 | 23µM* | 21µM* | i | ? | ? | ?
CC(=O)Nc1cc(C(=O)OC(C(=O)c2ccccc2)c2ccccc2)ccc1C (stereo unspecified) | 32% | i | 16µM* | -2% | -2% | -12%
CCC(=O)N1CCCc2cc(S(=O)(=O)N3CCC(C(=O)NC4CCCCC4)CC3)ccc21 | / | i | ? | / | / | /
Oc1ccccc1N1CCN(c2ncnc3scc(-c4ccccc4)c23)CC1 | 21µM* | ? | ? | ? | ? | ?
O=C(c1ccccc1)c1ccc2nc(-c3ccco3)c(-c3ccco3)nc2c1 | ? | i | ? | ? | 18µM* | ?
COc1ccc(Nc2nc(-c3ccc(C)cc3)nc3ccccc23)c(OC)c1 | / | i | i | / | / | /
Cc1noc(C)c1CSc1nc2ccccc2n1C | 0% | i | i | -4% | -2% | -19%
O=C/C(=C\Nc1ccc(S(=O)(=O)CCO)cc1)c1nc2cc(Cl)ccc2o1 | 23µM* | i | i | -27% | -21% | ?
CCN(CC(=O)NCc1cccs1)C(=O)c1ccc(NS(=O)(=O)c2ccc(C(C)=O)cc2)cc1 | ? | i | i | 1% | -1% | 2%
O=C(O)c1ccc(CNS(=O)(=O)c2ccc(Oc3ccccc3Cl)cc2)cc1 | ? | i | i | -14% | -4% | 0.16µM*
CCOC(=O)C1CCN(S(=O)(=O)Cc2ccccc2)C1=O (stereo unspecified) | -1% | i | i | -3% | -1% | -4%
Cc1cccc(Cl)c1NC(=O)N1CCCN(c2nc3ccc(Cl)cc3s2)CC1 | 11% | ? | ? | ? | -23% | 1%
O=C(c1cc2c(c(-c3cccc(-c4ccncc4)c3)n1)[C@@H](CCO)N(C(=O)c1ccc3c(c1)OCO3)C2)N1CCOCC1 | / | i | i | -13% | 7% | /
O=C(Cc1sc(-c2ccccc2)nc1-c1ccccc1)Nc1ccccc1 | ? | i | i | -20% | -15% | 4%
COc1cccc(-c2cnc3c(NC=O)cc(-c4ccccc4Oc4ccccc4)cn23)c1 | / | ? | 21µM* | ? | ? | /
CN(C)CCOC1c2ccccc2C=Cc2ccccc21 | 2% | i | i | -18% | -18% | 3%
CCOC(=O)CSc1nc(Nc2ccc3c(c2)OCO3)c2ccccc2n1 | -4% | i | i | 1% | -2% | 1%
SMILES | MCF10A rerep | KB-3-1 cytotox | KB-V1 cytotox | HT1080-NT tox | HT1080 IDH1KD tx | SW480 rerep
Cc1ccc(-c2[nH]nc(N)c2N=Nc2cccc(Cl)c2C)cc1 | 21µM* | ? | ? | ? | ? | ?
O=C1C(Cl)=C(NCCCO)C(=O)c2ccccc21 | ? | 23µM* | i | ? | ? | ?
Cc1ccc(C(=O)C(C)OC(=O)CCN=C2NS(=O)(=O)c3ccccc32)cc1 (stereo unspecified) | -29% | i | i | -7% | -6% | ?
COc1ccc(NC(=O)CN2C(=O)C(C)Oc3ccccc32)cc1 (stereo unspecified) | 5% | i | ? | 3% | 7% | 3%
O=C(NNc1ccc(O)cc1)c1ccc(Br)cc1 | ? | i | i | ? | 4.1µM* | -40%
O=S(=O)(Nc1ccc2c(c1)nc1n2CCN(Cc2ccccc2)C1)c1ccc(Cl)cc1 | ? | ? | i | -24% | -27% | ?
CCCOc1ccc2nc(NC(=O)OC)[nH]c2c1 | 4.6µM* | / | / | / | / | 2.9µM*
Cc1ccc(N=C2c3ccccc3C(=O)C2[N+](=O)[O-])cc1C (stereo unspecified) | -2% | i | i | 0% | 0% | -7%
CCn1c(=NC(=O)C2COc3ccccc3O2)sc2c(C)ccc(OC)c21 (stereo unspecified) | 16µM* | ? | ? | -1% | 0% | 31%
CCC(=O)NC(NC(=S)Nc1cccc2cccnc12)C(Cl)(Cl)Cl (stereo unspecified) | -1% | i | i | -1% | -1% | 4%
O=S(=O)(Nn1cnnc1)c1ccc(F)cc1 | 2.3µM* | i | i | -5% | -3% | 27%
O=S(=O)(Nc1ccc2c(c1)nc1n2CCN(Cc2ccccc2)C1)c1ccccc1 | 26% | ? | 2.6µM* | -10% | -23% | 7%
CC(=O)c1ccc(OCCCC(=O)Nc2cc(S(=O)(=O)N(C)C)ccc2C)cc1 | -3% | ? | 23µM* | 1% | -1% | 16µM*
Cn1c(=O)[nH]c(=O)c2c1nc(N1CCOCC1)n2CCSc1nnnn1-c1ccccc1 | -1% | i | i | 15% | 15% | -15%
CCN(CC)CCCNC(=O)C1CCC(CNS(=O)(=O)c2c(C)cc(C)cc2C)CC1 (stereo unspecified) | 21µM* | i | i | -12% | -10% | -7%
O=C(Nc1c2ccccc2nc2ccccc12)C(Cl)(Cl)Cl | 13µM* | ? | i | -20% | -3% | ?
Cn1c(N=Nc2ccc(N3CCOCC3)cc2)[n+](C)c2ccccc21 | 26% | i | i | ? | ? | 13µM*
COc1cccc(OCc2cc(/C=N/Nc3ccc(C(=O)O)cc3)ccc2OC)c1 | ? | i | i | 21µM* | ? | ?
